The source of these data is PMC7862700, “An all-to-all approach to the identification of sequence-specific readers for epigenetic DNA modifications on cytosine”.

Holding throughout (test): DAPPL (digital affinity profiling via proximity ligation, sequencing); 10 mM Tris-HCl pH 7.5, 50 mM NaCl, 1 mM DTT, 4% glycerol, room temperature, 30 min; GST-TFs on glutathione beads, 16-mer random dsDNA library, 0.1% formaldehyde crosslink after washing; high values mean tight binding
One experiment addresses T1, FLI1 (Homo sapiens, UniProt Q01543 1-452).
T1 sequence: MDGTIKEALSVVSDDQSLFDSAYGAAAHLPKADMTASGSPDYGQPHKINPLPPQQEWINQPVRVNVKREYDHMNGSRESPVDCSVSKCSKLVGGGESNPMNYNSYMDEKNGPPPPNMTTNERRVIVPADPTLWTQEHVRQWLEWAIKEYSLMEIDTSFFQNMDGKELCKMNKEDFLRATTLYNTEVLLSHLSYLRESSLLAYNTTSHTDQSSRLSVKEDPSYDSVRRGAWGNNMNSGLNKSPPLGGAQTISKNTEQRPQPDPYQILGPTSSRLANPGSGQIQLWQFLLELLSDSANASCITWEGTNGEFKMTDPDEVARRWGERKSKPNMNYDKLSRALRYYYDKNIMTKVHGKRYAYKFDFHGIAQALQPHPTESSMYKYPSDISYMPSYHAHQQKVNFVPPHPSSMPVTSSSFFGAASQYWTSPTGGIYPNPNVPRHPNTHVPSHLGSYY
As to conditions: protein: recombinant; tags: N-terminal GST; dsDNA, one strand shown. Summed up: (§1)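 After expression in yeast as GST fusions, human transcription factors were bound to glutathione beads, DNA-barcoded and mixed with a tag-only sample. The pools were incubated with 200 nmole of a 16-mer random double-stranded DNA library in Tris/NaCl/DTT/glycerol buffer (30 min, room temperature), washed and crosslinked with 0.1% formaldehyde. Proximity ligation with BsaI/T4 ligase ran for 1 h at 37 °C, before PCR amplification and sequencing on an Illumina NextSeq500. Binding signal is a hexamer's read frequency for a factor divided by its frequency for the tag-only sample.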

The target in another experiment is T2, ELK1 (Homo sapiens, UniProt P19419 1-428).
T2 sequence: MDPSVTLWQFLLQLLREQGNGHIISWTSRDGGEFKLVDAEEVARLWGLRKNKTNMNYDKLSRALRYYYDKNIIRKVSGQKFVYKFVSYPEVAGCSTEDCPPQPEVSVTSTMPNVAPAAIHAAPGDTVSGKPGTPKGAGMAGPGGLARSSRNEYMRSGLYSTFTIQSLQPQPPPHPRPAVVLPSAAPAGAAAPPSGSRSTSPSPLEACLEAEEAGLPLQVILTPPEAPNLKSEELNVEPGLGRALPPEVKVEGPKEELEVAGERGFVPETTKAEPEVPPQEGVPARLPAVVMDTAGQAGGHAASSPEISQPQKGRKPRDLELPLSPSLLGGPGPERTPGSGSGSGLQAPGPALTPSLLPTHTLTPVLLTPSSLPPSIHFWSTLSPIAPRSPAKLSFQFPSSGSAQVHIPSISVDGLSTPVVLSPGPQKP
To be noted: protein: recombinant; tags: N-terminal GST; dsDNA, one strand shown. Put shortly: as §1

A further experiment deals with T3, GABPA (Homo sapiens, UniProt Q06546 1-454).
T3 sequence: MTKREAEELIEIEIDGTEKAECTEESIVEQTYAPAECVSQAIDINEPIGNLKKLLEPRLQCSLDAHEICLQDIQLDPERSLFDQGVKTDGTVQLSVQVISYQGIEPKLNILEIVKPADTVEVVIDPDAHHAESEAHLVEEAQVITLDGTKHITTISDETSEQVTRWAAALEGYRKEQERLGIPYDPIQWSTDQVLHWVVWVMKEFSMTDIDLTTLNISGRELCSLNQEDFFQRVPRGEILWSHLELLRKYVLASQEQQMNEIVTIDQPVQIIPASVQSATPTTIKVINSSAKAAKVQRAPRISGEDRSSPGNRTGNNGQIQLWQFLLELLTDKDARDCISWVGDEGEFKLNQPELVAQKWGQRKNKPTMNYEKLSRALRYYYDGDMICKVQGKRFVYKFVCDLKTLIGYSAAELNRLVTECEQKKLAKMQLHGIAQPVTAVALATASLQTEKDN
To be noted: protein: recombinant; tags: N-terminal GST; dsDNA, one strand shown. Put shortly:
as §1

In the next experiment the target is T4, ERG (Homo sapiens, UniProt P11308 1-479).
T4 sequence: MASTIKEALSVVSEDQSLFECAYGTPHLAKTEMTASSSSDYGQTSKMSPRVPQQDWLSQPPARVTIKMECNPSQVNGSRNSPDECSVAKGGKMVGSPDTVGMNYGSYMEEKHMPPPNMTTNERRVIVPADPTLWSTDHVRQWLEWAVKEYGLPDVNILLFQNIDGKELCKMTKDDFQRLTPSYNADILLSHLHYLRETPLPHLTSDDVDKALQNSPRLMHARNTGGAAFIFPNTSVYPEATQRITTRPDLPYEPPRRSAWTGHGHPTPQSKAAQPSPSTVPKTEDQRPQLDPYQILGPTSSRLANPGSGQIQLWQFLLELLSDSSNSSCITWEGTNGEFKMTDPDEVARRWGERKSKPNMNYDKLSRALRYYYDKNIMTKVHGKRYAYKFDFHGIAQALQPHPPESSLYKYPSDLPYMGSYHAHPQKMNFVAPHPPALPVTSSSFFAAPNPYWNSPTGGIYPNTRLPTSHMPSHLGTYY
As to conditions: protein: recombinant; tags: N-terminal GST; dsDNA, one strand shown. Put shortly: as §1

The target in a further experiment is ELF1 (Homo sapiens, UniProt P32519 1-619). To be noted: protein: recombinant; tags: N-terminal GST; dsDNA, one strand shown. Summed up: as §1
Chain of ELF1 (P32519 whole entry): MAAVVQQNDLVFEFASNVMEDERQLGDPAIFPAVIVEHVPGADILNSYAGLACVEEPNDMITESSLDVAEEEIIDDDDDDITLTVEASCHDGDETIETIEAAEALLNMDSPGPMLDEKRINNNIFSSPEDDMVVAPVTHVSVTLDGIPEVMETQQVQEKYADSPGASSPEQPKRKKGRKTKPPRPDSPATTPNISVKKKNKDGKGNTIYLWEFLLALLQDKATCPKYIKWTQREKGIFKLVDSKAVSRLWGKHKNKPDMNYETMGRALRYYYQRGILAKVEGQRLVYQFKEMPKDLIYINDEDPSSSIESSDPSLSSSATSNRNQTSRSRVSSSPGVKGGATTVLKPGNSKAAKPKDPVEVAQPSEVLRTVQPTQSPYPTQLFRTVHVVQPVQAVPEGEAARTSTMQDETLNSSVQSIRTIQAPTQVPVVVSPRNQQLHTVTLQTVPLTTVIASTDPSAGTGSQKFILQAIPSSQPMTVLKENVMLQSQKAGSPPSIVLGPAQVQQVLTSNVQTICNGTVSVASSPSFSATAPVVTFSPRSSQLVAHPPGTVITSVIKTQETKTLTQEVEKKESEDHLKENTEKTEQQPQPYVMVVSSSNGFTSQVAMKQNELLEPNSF
In a further experiment the target is T5, EHF (Homo sapiens, UniProt Q9NZC4 1-300).
T5 sequence: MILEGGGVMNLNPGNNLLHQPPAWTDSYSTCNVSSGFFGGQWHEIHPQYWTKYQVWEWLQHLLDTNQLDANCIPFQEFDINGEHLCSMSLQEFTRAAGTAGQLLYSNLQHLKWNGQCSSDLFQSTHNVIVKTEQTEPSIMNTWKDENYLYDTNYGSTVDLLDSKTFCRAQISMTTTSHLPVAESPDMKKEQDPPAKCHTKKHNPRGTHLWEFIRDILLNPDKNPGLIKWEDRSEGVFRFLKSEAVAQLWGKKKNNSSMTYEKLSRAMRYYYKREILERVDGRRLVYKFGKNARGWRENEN
As to conditions: protein: recombinant; tags: N-terminal GST; dsDNA, one strand shown. Put shortly: as §1

A further experiment addresses SPI1 (Homo sapiens, UniProt P17947 1-270). As to conditions: protein: recombinant; tags: N-terminal GST; dsDNA, one strand shown. Put shortly: as §1
For another experiment, the target named is SPIB (Homo sapiens, UniProt Q01892 1-262). As to conditions: protein: recombinant; tags: N-terminal GST; dsDNA, one strand shown. Summed up: as §1
Chain of SPIB (Q01892 whole entry): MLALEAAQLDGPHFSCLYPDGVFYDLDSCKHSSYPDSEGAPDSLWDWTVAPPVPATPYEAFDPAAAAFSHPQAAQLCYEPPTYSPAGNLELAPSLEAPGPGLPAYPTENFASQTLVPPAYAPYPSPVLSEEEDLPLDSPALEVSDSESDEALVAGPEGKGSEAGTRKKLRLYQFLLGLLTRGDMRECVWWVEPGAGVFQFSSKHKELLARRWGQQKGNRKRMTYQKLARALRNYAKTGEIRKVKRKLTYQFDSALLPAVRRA
In another experiment the target is T6, ELK3 (Homo sapiens, UniProt P41970 1-407).
T6 sequence: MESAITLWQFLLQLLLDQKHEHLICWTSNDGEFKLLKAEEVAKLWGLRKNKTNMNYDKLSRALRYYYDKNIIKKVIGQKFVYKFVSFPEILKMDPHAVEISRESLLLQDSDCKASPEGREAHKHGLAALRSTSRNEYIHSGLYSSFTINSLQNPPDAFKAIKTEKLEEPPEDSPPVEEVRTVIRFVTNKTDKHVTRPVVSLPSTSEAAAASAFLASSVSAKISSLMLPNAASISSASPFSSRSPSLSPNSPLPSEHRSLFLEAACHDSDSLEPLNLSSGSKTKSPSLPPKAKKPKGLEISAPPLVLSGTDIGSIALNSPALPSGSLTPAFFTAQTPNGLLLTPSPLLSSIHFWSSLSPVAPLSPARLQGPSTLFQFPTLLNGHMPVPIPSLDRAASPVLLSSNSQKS
To be noted: protein: recombinant; tags: N-terminal GST; dsDNA, one strand shown. Put shortly: as §1

A further experiment deals with T7, FEV (Homo sapiens, UniProt Q99581 1-238).
T7 sequence: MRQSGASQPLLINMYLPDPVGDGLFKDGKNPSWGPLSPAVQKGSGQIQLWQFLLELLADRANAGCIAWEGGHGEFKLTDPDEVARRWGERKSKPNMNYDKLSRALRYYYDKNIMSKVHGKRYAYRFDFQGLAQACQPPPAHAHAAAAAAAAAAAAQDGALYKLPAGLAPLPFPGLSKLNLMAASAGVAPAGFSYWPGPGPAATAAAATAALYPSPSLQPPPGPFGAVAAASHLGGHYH
As to conditions: protein: recombinant; tags: N-terminal GST; dsDNA, one strand shown. Put shortly:
as §1

Another experiment addresses ETV5 (Homo sapiens, UniProt P41161 1-510). As to conditions: protein: recombinant; tags: N-terminal GST; dsDNA, one strand shown. Put shortly: as §1
A further experiment deals with HSF1 (Homo sapiens, UniProt Q00613 1-529). As to conditions: protein: recombinant; tags: N-terminal GST; chain copies: 3; dsDNA, one strand shown. Put shortly:
as §1

For a further experiment, the target named is T8, SPIC (Homo sapiens, UniProt Q8N5J4 1-248).
T8 sequence: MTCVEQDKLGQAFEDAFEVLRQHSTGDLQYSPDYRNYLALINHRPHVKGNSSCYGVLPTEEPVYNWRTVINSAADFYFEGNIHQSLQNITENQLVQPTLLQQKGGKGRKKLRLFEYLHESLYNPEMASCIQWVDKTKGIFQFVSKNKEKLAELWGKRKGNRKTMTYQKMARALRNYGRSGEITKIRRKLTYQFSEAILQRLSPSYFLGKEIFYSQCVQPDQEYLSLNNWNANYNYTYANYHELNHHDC
As to conditions: protein: recombinant; tags: N-terminal GST; dsDNA, one strand shown. Put shortly: as §1

The target in the next experiment is ELF4 (Homo sapiens, UniProt Q99607 1-663). As to conditions: protein: recombinant; tags: N-terminal GST; dsDNA, one strand shown. Summed up: as §1
Chain of ELF4 (Q99607 whole entry): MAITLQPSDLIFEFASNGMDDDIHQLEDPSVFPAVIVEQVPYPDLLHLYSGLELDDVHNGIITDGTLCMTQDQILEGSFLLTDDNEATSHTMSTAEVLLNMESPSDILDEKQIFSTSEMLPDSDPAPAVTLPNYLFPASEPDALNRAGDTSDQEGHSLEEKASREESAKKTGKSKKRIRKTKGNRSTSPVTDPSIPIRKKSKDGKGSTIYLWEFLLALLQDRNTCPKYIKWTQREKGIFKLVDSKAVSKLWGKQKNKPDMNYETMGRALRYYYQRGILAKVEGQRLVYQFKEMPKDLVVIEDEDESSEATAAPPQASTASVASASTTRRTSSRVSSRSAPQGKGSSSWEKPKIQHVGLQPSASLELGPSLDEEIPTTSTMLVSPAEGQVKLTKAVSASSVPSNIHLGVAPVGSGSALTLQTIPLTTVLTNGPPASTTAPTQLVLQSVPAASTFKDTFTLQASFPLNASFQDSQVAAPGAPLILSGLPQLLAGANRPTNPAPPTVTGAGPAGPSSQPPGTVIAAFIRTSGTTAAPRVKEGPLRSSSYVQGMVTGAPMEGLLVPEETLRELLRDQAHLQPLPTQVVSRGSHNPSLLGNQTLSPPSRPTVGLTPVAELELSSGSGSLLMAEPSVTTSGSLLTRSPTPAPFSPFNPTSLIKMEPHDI
The target of the next experiment is T9, ELK4 (Homo sapiens, UniProt P28324-2 1-405).
T9 sequence: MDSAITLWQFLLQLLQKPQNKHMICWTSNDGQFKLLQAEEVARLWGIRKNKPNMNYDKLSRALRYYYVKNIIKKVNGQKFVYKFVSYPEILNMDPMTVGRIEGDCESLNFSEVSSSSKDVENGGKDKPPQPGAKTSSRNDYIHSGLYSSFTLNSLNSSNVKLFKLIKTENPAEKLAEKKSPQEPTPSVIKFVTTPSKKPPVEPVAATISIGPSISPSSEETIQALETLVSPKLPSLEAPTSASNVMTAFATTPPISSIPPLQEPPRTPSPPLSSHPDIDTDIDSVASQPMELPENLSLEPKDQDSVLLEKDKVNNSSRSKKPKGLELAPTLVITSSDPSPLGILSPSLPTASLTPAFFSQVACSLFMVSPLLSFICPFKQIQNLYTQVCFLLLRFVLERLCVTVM
To be noted: protein: recombinant; tags: N-terminal GST; dsDNA, one strand shown. Summed up: as §1

Another experiment deals with T10, ETV2 (Homo sapiens, UniProt O00321 1-342).
T10 sequence: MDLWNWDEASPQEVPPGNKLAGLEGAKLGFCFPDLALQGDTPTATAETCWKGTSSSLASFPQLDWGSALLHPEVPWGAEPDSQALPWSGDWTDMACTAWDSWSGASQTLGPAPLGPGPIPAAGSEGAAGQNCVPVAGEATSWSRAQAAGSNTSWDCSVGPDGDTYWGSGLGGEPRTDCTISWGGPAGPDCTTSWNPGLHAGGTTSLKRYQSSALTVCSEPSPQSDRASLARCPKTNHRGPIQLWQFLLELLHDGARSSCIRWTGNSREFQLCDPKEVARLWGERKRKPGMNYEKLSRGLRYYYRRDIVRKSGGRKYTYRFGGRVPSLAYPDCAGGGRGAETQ
To be noted: protein: recombinant; tags: N-terminal GST; dsDNA, one strand shown. Put shortly: as §1

Another experiment has as its target T11, ELF3 (Homo sapiens, UniProt P78545 1-371).
T11 sequence: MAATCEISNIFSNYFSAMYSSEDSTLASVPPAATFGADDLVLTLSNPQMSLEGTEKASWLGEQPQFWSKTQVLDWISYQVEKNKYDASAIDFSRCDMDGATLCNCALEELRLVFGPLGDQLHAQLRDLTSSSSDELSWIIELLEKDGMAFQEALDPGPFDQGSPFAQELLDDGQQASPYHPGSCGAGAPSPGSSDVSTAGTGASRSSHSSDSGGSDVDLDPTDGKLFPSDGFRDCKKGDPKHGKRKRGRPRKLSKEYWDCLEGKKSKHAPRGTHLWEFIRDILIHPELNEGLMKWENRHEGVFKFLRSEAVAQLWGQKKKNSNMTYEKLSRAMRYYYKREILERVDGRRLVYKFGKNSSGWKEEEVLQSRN
As to conditions: protein: recombinant; tags: N-terminal GST; dsDNA, one strand shown. Put shortly: as §1

Another experiment has as its target CRX (Homo sapiens, UniProt O43186 1-299). As to conditions: protein: recombinant; tags: N-terminal GST; dsDNA, one strand shown. Put shortly:
as §1

The target in another experiment is ETV1 (Homo sapiens, UniProt P50549 1-477). As to conditions: protein: recombinant; tags: N-terminal GST; dsDNA, one strand shown. Put shortly:
as §1

Chain of HSF1 (Q00613 whole entry): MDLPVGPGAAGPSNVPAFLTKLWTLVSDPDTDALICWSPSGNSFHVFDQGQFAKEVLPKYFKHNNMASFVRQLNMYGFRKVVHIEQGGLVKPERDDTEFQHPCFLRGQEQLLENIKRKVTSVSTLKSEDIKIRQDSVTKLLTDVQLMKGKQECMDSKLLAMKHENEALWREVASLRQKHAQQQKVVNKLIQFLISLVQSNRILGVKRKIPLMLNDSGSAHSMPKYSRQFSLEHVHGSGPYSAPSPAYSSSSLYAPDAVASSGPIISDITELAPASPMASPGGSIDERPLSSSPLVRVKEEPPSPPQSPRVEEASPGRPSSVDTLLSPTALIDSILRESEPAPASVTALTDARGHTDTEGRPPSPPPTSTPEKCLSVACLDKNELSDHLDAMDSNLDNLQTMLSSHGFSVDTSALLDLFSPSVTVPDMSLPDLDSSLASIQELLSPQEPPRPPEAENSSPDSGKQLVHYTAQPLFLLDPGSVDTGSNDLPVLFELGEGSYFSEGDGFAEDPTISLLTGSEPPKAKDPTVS
Chain of ETV5 (P41161 whole entry): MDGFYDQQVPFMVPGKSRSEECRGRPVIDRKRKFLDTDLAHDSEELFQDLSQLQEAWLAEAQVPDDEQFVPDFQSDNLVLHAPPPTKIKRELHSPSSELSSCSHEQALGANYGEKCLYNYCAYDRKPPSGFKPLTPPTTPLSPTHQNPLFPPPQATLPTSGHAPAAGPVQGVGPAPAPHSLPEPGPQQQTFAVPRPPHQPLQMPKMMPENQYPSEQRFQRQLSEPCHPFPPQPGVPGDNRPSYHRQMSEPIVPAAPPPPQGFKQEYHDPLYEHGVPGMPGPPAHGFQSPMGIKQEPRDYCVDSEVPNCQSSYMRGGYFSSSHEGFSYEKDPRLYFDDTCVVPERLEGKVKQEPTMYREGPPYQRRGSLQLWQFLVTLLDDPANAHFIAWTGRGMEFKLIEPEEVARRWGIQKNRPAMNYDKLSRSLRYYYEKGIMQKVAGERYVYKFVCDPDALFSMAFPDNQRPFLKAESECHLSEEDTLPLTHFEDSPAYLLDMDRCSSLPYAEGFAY
Chain of ETV1 (P50549 whole entry): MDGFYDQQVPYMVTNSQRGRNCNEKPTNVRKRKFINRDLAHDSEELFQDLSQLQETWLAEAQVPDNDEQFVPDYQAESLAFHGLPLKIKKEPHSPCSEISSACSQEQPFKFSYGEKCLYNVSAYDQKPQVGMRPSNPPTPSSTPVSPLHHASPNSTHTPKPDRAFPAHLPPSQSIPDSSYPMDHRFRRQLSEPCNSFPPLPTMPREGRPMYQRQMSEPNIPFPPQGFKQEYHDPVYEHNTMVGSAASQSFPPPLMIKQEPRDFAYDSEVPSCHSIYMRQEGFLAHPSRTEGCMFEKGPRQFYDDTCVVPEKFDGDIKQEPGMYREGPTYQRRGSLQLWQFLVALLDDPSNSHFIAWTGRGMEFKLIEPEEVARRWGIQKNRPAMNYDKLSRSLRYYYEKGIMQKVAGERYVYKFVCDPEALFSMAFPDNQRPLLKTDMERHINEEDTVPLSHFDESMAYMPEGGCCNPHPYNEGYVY
Chain of CRX (O43186 whole entry): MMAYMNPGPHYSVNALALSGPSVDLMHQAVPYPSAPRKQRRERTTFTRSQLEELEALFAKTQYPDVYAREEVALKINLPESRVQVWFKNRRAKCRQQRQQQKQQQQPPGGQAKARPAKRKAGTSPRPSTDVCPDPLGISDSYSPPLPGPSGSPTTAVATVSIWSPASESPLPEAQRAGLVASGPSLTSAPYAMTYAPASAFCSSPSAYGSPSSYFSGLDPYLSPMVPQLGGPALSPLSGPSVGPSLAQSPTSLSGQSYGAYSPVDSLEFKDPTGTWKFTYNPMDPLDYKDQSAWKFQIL

Turning to ATCCGA, the binding signal is 1.1 fold enrichment (6-mer frequency, TF over GST control) with FLI1; 1.17 fold enrichment (6-mer frequency, TF over GST control) with ELK1; 1.2 fold enrichment (6-mer frequency, TF over GST control) with GABPA; 1.31 fold enrichment (6-mer frequency, TF over GST control) with ERG; 1.15 fold enrichment (6-mer frequency, TF over GST control) in the experiment with ELF1; 1.17 fold enrichment (6-mer frequency, TF over GST control) with EHF. Besides, the binding signal with SPI1 was 1.08 fold enrichment (6-mer frequency, TF over GST control); in the experiment with SPIB it was 1.32 fold enrichment (6-mer frequency, TF over GST control); in the experiment with ELK3, 1.32 fold enrichment (6-mer frequency, TF over GST control); with FEV, 1.29 fold enrichment (6-mer frequency, TF over GST control); with ETV5 it was 1.2 fold enrichment (6-mer frequency, TF over GST control); in the experiment with HSF1 it was 1.56 fold enrichment (6-mer frequency, TF over GST control). Further, the binding signal in the experiment with SPIC was 1.31 fold enrichment (6-mer frequency, TF over GST control); with ELF4 it was 1.13 fold enrichment (6-mer frequency, TF over GST control); with ELK4, 1.18 fold enrichment (6-mer frequency, TF over GST control); with ETV2 it was 1.24 fold enrichment (6-mer frequency, TF over GST control); with ELF3, 1.09 fold enrichment (6-mer frequency, TF over GST control); in the experiment with CRX, 2.02 fold enrichment (6-mer frequency, TF over GST control). Further, in the experiment with ETV1, the binding signal is 1.17 fold enrichment (6-mer frequency, TF over GST control).
